Data reported in PubChem BioAssay AID1745847 (National Center for Advancing Translational Sciences (NCATS), 2022).
In all, about 2,100 compounds went through this assay and about 670 (32%) were called active. Roughly 50% stayed inconclusive and do not appear here. The list shows a part of the results. A number with no mark means an inactive call. Calls follow the shape of the dose curve; as a rule, active = well fitted inhibition curve with a large enough effect; inconclusive = small, poorly fitted or top-dose-only effect; inactive = no such curve, though single readings can be large or run the other way.
% is scaled to controls: 0 for no effect and ±100 for the full control effect; potency is read from the fitted curve at half-maximal effect.

Experiment: CMV-Luciferase Counterscreen for Inhibitors of ATXN expression; also: nearly all actives have a fitted effect of over 55% in size
Conditions: HEK-293 CMV-luciferase reporter, luminescence, 24 h; series mostly up to 57.5 µM; activity change, negative = inhibition: at the top concentration
For `O=C(NCCc1csc(-c2cccnc2)n1)c1cccc(Cl)c1`, the “activity change, negative = inhibition” value was -26.6%.
With `CCOc1cc(C=C(C(=O)OC)C(=O)OC)ccc1OCc1ccc([N+](=O)[O-])cc1` the Potency was 25.1 µM (active).
For `CCn1c2ccccc2c2cc(NC(=O)COC(=O)C3CCC(=O)N3)ccc21` (stereo unspecified), the “activity change, negative = inhibition” value was 18.1%.
In the case of `CCC(C)n1cnc2c(c1=O)c1nc3ccccc3nc1n2-c1ccc2c(c1)OCCO2` (stereo unspecified), the “activity change, negative = inhibition” value was 2.65%.
With `Cc1cc(NCc2ccccn2)n2nc(C)c(-c3ccc(Cl)cc3)c2n1` the Potency was 20 µM (active).
With `CCCC(=O)NC(c1ccc(C(C)C)cc1)c1ccc2cccnc2c1O` (stereo unspecified) the Potency was 0.355 µM (active).
For `CC(=O)c1ccc(NC(=O)COC(=O)c2c3c(nc4ccccc24)/C(=C\c2cccs2)CCC3)cc1`, the Potency was 17.8 µM (active).
With `O=C(c1cnc(N2CCN(c3ccccn3)CC2)c2ccccc12)N1CCN(c2cccc(Cl)c2)CC1` the Potency was 6.31 µM (active).
With `O=C(N/N=C/c1ccc([N+](=O)[O-])o1)c1ccc2c(c1)OCO2` the Potency was 12.6 µM (active).
For `Cc1cc(C2=NNC(=NC3CC3)SC2)c(C)n1-c1ccccc1F`, the Potency was 0.631 µM (active).
For `Cc1cc(Br)c(OCc2ccc(C(=O)N/N=C3\CC4CC=CC34)cc2)c(Br)c1` (stereo unspecified), the Potency was 28.2 µM (active).
With `OCCN1CCN(C(=S)c2ccc(-c3ccccc3)cc2)CC1` the Potency was 2.51 µM (active).
In the case of `O=C(COc1nsnc1N1CCOCC1)N/N=C/c1ccccc1O`, the Potency was 11.2 µM (active).
For `Cc1ccc(OCC(O)Cn2c(=N)n(CCN3CCCCC3)c3ccccc32)cc1` (stereo unspecified), the “activity change, negative = inhibition” value was -13.4%.
With `Cc1sc2nc(CN3CCCC3)nc(N3CCC(C(N)=O)CC3)c2c1C` the “activity change, negative = inhibition” value was 3.08%.
With `Cc1ccc(Sc2nnc(Cc3ccccc3)c3ccccc23)cc1` the “activity change, negative = inhibition” value was -3.53%.
For `COc1ccc2nc(C)cc(SCC(=O)N/N=C/c3ccc(O)cc3O)c2c1`, the Potency was 11.2 µM (active).
For `CC[C@@]1(O)C(=O)OCc2c1cc1n(c2=O)Cc2cc3c(CN(C)C)c(O)ccc3nc2-1`, the Potency was 11.2 µM (active).
With `CC(=O)Nc1cc(-c2ccc(C(=O)NC3CC3)cc2)cn2c(-c3cccc(C(C)=O)c3)cnc12` the “activity change, negative = inhibition” value was 3.81%.
With `Cc1cc(SCC(=O)NN)c2cc(Br)ccc2n1` the “activity change, negative = inhibition” value was 0.829%.
In the case of `COc1ccc(CC2C(=O)NC(C)C(=O)N(C)C3Cc4ccc(cc4)Oc4cc(ccc4O)CC(C(=O)NC(C)C(=O)NC(C)C(=O)N2C)N(C)C3=O)cc1` (stereo unspecified), the Potency was 0.891 µM (active).
`COc1cc2c3nnc(-c4ccc(F)cc4)c-3cn(Cc3ccc(F)cc3)c2cc1OC` gave an activity change, negative = inhibition of -11.8% [at 11.4 µM].
In the case of `Cc1c(N=C2C=CC(=O)c3ccccc32)c(=O)n(-c2ccccc2)n1C`, the Potency was 31.6 µM (active).
With `CC(C)c1ccc2c(c1)C(N1CCNCC1)Cc1ccc(F)cc1S2` (stereo unspecified) the Potency was 35.5 µM (active).
In the case of `COCCCNCCCOc1ccc(Cl)cc1C(C)(C)C`, the Potency was 22.4 µM (active).
With `COc1cccc(CC2(CO)CCCN(Cc3[nH]c4ccc(C)cc4c3C)C2)c1` (stereo unspecified) the “activity change, negative = inhibition” value was -14.8%.
In the case of `CCOc1ccc(NC(=O)Nc2nnc(CC(=O)NCc3ccccc3)s2)cc1`, the “activity change, negative = inhibition” value was -1.51%.
For `C(=NN1CCCCCC1)c1ccc2ccccc2n1`, the Potency was 15.8 µM (active).
With `O=C(Nc1cnn(C23CC4CC(CC(C4)C2)C3)c1)c1cnn2c(C(F)(F)F)cc(-c3ccco3)nc12` the Potency was 15.8 µM (active).
For `NNC(=O)/C(=N/Nc1ccccc1)S(=O)(=O)c1ccc(Cl)cc1`, the Potency was 3.55 µM (active).
With `CCN1CCN(c2ccc(S(=O)(=O)N3CCCCC3)cc2NC(=O)/C=C/c2ccc([N+](=O)[O-])cc2)CC1` the activity change, negative = inhibition was -17.9% [at 11.4 µM].
In the case of `CC1(C)c2[nH]c3ccccc3c2C[C@H]2C(=O)N(Cc3ccccc3F)C(=O)N21`, the Potency was 17.8 µM (active).
With `CC(=O)Nc1ccc(NC2=Nc3ccccc3N3C2=Nc2c(c(C)nn2-c2ccccc2)C3c2ccccc2)cc1` (stereo unspecified) the Potency was 1.12 µM (active).
In the case of `Fc1ccc2[nH]c3c(N4CCSCC4)ncnc3c2c1`, the Potency was 3.16 µM (active).
In the case of `O=C(Nc1ccccc1N1CCN(C(=O)c2ccccc2)CC1)c1ccc(Br)o1`, the Potency was 28.2 µM (active).
In the case of `Cc1cccc(OCC(=O)Nc2ccc3c(c2)nc(CCN2CCN(c4ccccn4)CC2)n3C)c1`, the Potency was 14.1 µM (active).
With `CC1(C)Cc2c(ccc3ccccc23)C2=C(C(=O)N3CCCC3)C(=O)C(=O)N21` the “activity change, negative = inhibition” value was -5.36%.
Compound `NCCCCCc1nnc(SCc2ccccc2Cl)o1` has an activity change, negative = inhibition of -36.5% [at 11.4 µM].
For `O=C(NCc1ccccc1)C1=C[C@@H](c2csc3ccccc23)C[C@@H](OCCCCO)O1`, the Potency was 3.55 µM (active).
For `O=C(N/N=C/c1ccc(O)cc1O)c1ccc(NC(=O)C2CCCCC2)cc1`, the Potency was 12.6 µM (active).
With `Cc1nc(SCC(=O)Nc2ccc(S(=O)(=O)N3CCOCC3)cc2)c2c(C)c(C)sc2n1` the Potency was 2.82 µM (active).
In the case of `CCC(=O)NC(c1ccc(C)cc1)c1cc([N+](=O)[O-])c2cccnc2c1O` (stereo unspecified), the Potency was 7.08 µM (active).
For `CC[C@H]1CN2CCc3cc(OC)c(OC)cc3C2C[C@@H]1C[C@H]1NCCc2cc(OC)c(OC)cc21` (stereo partly specified), the Potency was 1.12 µM (active).
In the case of `Cc1cc(/C=N/n2cnnc2)c(C)n1-c1ccc(OCc2ccc(Cl)cc2Cl)cc1`, the Potency was 12.6 µM (active).
Work on `Cc1cc(O)c(C(C)C)cc1N=Cc1ccc(N(C)C)cc1` yielded an activity change, negative = inhibition of 0.592% [at 11.4 µM].
For `Cc1ccc(C)c(N2CCN(C(=O)C34CC5CC(C3)CC(n3nnc(C)n3)(C5)C4)CC2)c1`, the Potency was 11.2 µM (active).
With `Cc1noc(C)c1CSCC(=O)Nc1nc(-c2ccc(F)c(F)c2)cs1` the Potency was 25.1 µM (active).
`COc1ccc(CC(N)c2csc(NC(=O)c3cc(C(C)(C)C)nn3Cc3ccccc3)n2)cc1` (stereo unspecified) gave an activity change, negative = inhibition of -13.8% [at 11.4 µM].
In the case of `CCN1CC2=C(OC(N)=C(C#N)C2c2cccs2)/C(=C\c2cccs2)C1` (stereo unspecified), the activity change, negative = inhibition was -3.4% [at 11.4 µM].
In the case of `CCn1cc(C(=O)NCCCN2CCCC(C)C2)c(=O)c2cc(S(=O)(=O)N3CCc4ccccc4C3)ccc21` (stereo unspecified), the “activity change, negative = inhibition” value was -12.8%.
For `CC(=O)N/N=C/c1cc(C(C)(C)C)cc(/C=N/NC(C)=O)c1O`, the Potency was 3.16 µM (active).
In the case of `CN(C)c1ccc(C(=O)N/N=C/c2cc(Br)cc(Br)c2O)cc1`, the Potency was 3.16 µM (active).
For `CC1(C(=O)NCc2ccco2)CCN1C(=O)C1(c2ccccc2)CC1` (stereo unspecified), the activity change, negative = inhibition was -4.65% [at 11.4 µM].
For `O=C(CCCN1C(=O)S/C(=C\c2ccccc2)C1=O)NNC(=O)c1ccccc1O`, the Potency was 2.24 µM (active).
For `CC(C)Nc1nc(-c2ccccn2)nc(-c2ccccc2)c1C#N`, the “activity change, negative = inhibition” value was -15.7%.
For `COC1=CC(=O)C=C(OC)C1(O)CC(C)=O`, the “activity change, negative = inhibition” value was -10%.
In the case of `CCOC(=O)c1c(NC(=O)COC(=O)Cn2cnc3ccccc32)sc(C)c1C`, the “activity change, negative = inhibition” value was 20.6%.
For `COc1ccc([C@@]2(C(C)C)ON(c3ccccc3C(F)(F)F)C2=O)cc1`, the activity change, negative = inhibition was -27.1% [at 11.4 µM].
In the case of `Cc1ccc(C)c(/C=C/C(=O)c2ccccc(=O)c2O)c1`, the “activity change, negative = inhibition” value was -25.3%.
For `CCN(CC)CCNc1ccc(CO)c2sc3ccccc3c(=O)c12`, the Potency was 17.8 µM (active).
With `OC1(c2ccc(Br)cc2)CCNCC1` the activity change, negative = inhibition was 0.489% [at 11.4 µM].
In the case of `O=C(CNC(=O)c1ccccc1F)N/N=C/c1cc(Br)ccc1OC(=O)/C=C/c1ccco1`, the Potency was 12.6 µM (active).
In the case of `N=c1c2c(n(Cc3ccc(Br)cc3)c3c1CCC3)CCCC2`, the Potency was 0.501 µM (active).
For `CCOC(=O)c1cnc2ccc(OC)cc2c1Nc1ccc(N2CCN(C)CC2)cc1`, the “activity change, negative = inhibition” value was -24.8%.
With `N#C/C(=C\Nc1ccc2cn[nH]c2c1)c1nc(-c2ccc(Cl)cc2)cs1` the activity change, negative = inhibition was 11% [at 11.4 µM].
For `COc1ccc(-c2noc(CCCC(=O)NC3CCCC3)n2)cc1`, the Potency was 7.94 µM (active).
`OC1(c2ccc(Cl)cc2)CCN(Cc2c[nH]c3ccccc23)CC1` showed an activity change, negative = inhibition of -23.5% [at 11.4 µM].
For `OCCNc1c2ccccc2nc2c(F)c(F)c(F)c(F)c12`, the Potency was 7.94 µM (active).
For `CN(C)CCCN(C(=O)c1ccc(S(=O)(=O)N(C)Cc2ccccc2)cc1)c1nc2c(F)cccc2s1`, the “activity change, negative = inhibition” value was -26.4%.
With `CCCCC(=O)NC(c1ccccc1OC)c1ccc2cccnc2c1O` (stereo unspecified) the Potency was 2.82 µM (active).
For `COc1ccc(/C=C2\SC(=S)N(CCCC(=O)NNC(=O)c3ccccc3O)C2=O)cc1`, the Potency was 3.98 µM (active).
In the case of `O=C(/C=C/c1ccccc1)c1cc(Br)ccc(=O)c1O`, the “activity change, negative = inhibition” value was -15.1%.
In the case of `CC1(S(=O)(=O)O)CC(=O)c2ccccc2C1=O` (stereo unspecified), the Potency was 28.2 µM (active).
With `Cn1c(=O)c2cc(NC(=O)Nc3cccnc3)ccc2n1Cc1ccc(Cl)cc1` the “activity change, negative = inhibition” value was -24%.
For `O=C(Nc1nnc(-c2ccc(F)cc2)o1)c1cc(Cl)sc1Cl`, the Potency was 10 µM (active).
`COc1ccc(F)cc1-c1cc(NC=O)c2ncc(-c3cccc(C(=O)N(C)C)c3)n2c1` showed an activity change, negative = inhibition of -8.79% [at 11.4 µM].
In the case of `CC1Cc2cc(-c3csc(NC(=O)Cc4cccs4)n3)ccc2N1S(C)(=O)=O` (stereo unspecified), the Potency was 1.41 µM (active).
For `COc1cccc(-c2cc3nc(-c4ccccc4)cc(N4CCN(C(=O)c5ccoc5)CC4)n3n2)c1`, the Potency was 3.16 µM (active).
In the case of `COc1ccccc1CNc1nc(NCc2ccc(NC(C)=O)cc2)c2sccc2n1`, the activity change, negative = inhibition was -22.7% [at 11.4 µM].
For `COc1ccc(CNc2ncnc3c2[nH]c2ccccc23)cc1`, the Potency was 2.82 µM (active).
With `O=C(Nc1c(Cl)cccc1Cl)Oc1cccc2cccnc12` the Potency was 10 µM (active).
For `CCCCn1c(SCC(=O)Nc2cc(NC(=O)c3ccco3)ccc2C)nc2ccccc2c1=O`, the “activity change, negative = inhibition” value was -9.45%.
For `CCn1c(C)cc(C(=O)CN2C(=O)c3ccccc3S2(=O)=O)c1C`, the Potency was 0.398 µM (active).
For `COC(=O)[C@H]1C[C@H](OC(=O)NC2CC2)[C@@]2(O)CN(S(=O)(=O)c3ccc(C)cc3)CC2[C@H]1C(=O)OC` (stereo partly specified), the activity change, negative = inhibition was 4.52% [at 11.4 µM].
With `Cc1ccc(C(C)C)c(OCc2ccc(C(=O)N/N=C/c3ccc(O)cc3O)cc2)c1` the Potency was 2.51 µM (active).
In the case of `COCCNC(=O)c1cccc(Nc2nc(-c3ccccc3)c3cc(Cl)ccc3n2)c1`, the Potency was 15.8 µM (active).
With `CC[C@H]1CN2CCc3cc(OC)c(OC)cc3[C@@H]2C[C@@H]1C[C@H]1NCCc2cc(OC)c(OC)cc21` the Potency was 0.0794 µM (active).
In the case of `CCC(=O)NC(c1ccc(Cl)cc1Cl)c1ccc2cccnc2c1O` (stereo unspecified), the Potency was 2.24 µM (active).
`Cc1cccc(/C=N/NC(=O)c2cccc(Cl)c2)n1` gave an activity change, negative = inhibition of -14.3% [at 11.4 µM].
With `Cn1c(CO)cnc1S(=O)(=O)Cc1ccc([N+](=O)[O-])cc1` the “activity change, negative = inhibition” value was -3.42%.
In the case of `CCOC(=O)c1ccc(/C=C2/C=C(c3ccccc3)N(c3ccc(Cl)c(C(=O)O)c3)C2=O)cc1`, the Potency was 12.6 µM (active).
